Laboratory results taken from PubChem BioAssay (NCATS).
For some of these results: Measured potencies and affinities stand elsewhere. Active and inactive are the calls of the source. For most assays here, calls follow the shape of the full dose curve.

Assays:
[1] = Ebola virus entry assay, blue channel fluorescence
[2] = Ebola virus entry assay, green fluorescence channel
[3] = Ebola virus entry assay, ratio channel readout
[4] = Ebola virus entry assay, blue channel fluorescence; remark: listed apart in the source

| SMILES | outcome [1] | outcome [2] | outcome [3] | AC50 [1] | AC50 [3] | outcome [4] |
| --- | --- | --- | --- | --- | --- | --- |
| CC(=O)NCCCS(=O)(=O)O | inactive | inactive | inactive |  |  |  |
| C=CC1=C(C(=O)O)N2C(=O)[C@@H](NC(=O)/C(=N\O)c3csc(N)n3)[C@H]2SC1 (stereo in doubt) | inactive | inactive | inactive |  |  |  |
| O=P(O)(O)C(Sc1ccc(Cl)cc1)P(=O)(O)O | inactive | inactive | inactive |  |  |  |
| CO/N=C(\C(=O)N[C@@H]1C(=O)N2C(C(=O)O)=CCS[C@H]12)c1csc(N)n1 | inactive | inactive | inactive |  |  |  |
| CO[C@H]1C=CO[C@@]2(C)Oc3c(C)c(O)c4c(O)c(c5c(c4c3C2=O)=NC2(CCN(CC(C)C)CC2)N=5)NC(=O)/C(C)=C\C=C/[C@H](C)[C@H](O)[C@@H](C)[C@@H](O)[C@@H](C)[C@H](OC(C)=O)[C@@H]1C | inactive | inactive | inactive |  |  |  |
| C=C1[C@H](CO)[C@@H](O)C[C@@H]1n1cnc2c(=O)[nH]c(N)nc21 | inactive | inactive | inactive |  |  |  |
| CCC(=O)OC(OP(=O)(CCCCc1ccccc1)CC(=O)N1C[C@H](C2CCCCC2)C[C@H]1C(=O)O)C(C)C (some centres undefined) | inactive | inactive | inactive |  |  |  |
| O=C(O[C@H]1CN2CCC1CC2)N1CCc2ccccc2[C@@H]1c1ccccc1 |  | inactive |  | 10 µM (active) | 7.95 µM (active) |  |
| N#Cc1ccc2c(c1)N(CCCN1CCC(O)CC1)c1ccccc1S2 | inactive | inactive |  |  | 22.4 µM (active) |  |
| Clc1ccc2nsnc2c1NC1=NCCN1 | inactive | inactive | inactive |  |  | inactive |
| OC[C@H]1O[C@@H](n2cnc3c2NC=NC[C@H]3O)C[C@@H]1O | inactive | inactive | inactive |  |  |  |
